According to PubChem BioAssay (NCATS):
Results filed as inconclusive are left out. Calls of active or inactive are those of the source. The call rests on the fitted dose curve; in most records, active means well fitted curve in the direction sought with a large enough effect; inconclusive means small, poorly fitted or top-dose-only effect, or another doubt; inactive means no such curve, though single readings can be large; an effect the other way counts as inactive or inconclusive.

Experiments:
[1] = target: Glutathione peroxidase 1 (Homo sapiens) (UniProt P07203); assay: Primary qHTS Assay for Inhibitors of Recombinant Selenoprotein Glutathione Peroxidase 1 (GPX1) (AID 1845191); further: nearly all actives have a fitted effect of over 65% in size; on activity, negative = inhibition: on the % scale 0 is the no-effect control and ±100 the full control effect
Method in brief: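 10 nM GPX1 + cpd, 30 min RT; start w/ 1 mM GSH, 0.5 mM cumene hydroperoxide, 0.5 mM NADPH, 100 nM GR, 0.01% BSA; buffer 50 mM Tris-HCl pH 7.5, 2 mM EDTA, 150 mM NaCl; Fl 340/450, 0 & 15 min.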

[2] = target: Phospholipid hydroperoxide glutathione peroxidase GPX4 (Homo sapiens) (UniProt P36969); assay: Primary qHTS Assay for Inhibitors of Recombinant Selenoprotein Glutathione Peroxidase 4 (GPX4) (AID 1845192); further: nearly all actives have a fitted effect of over 65% in size; on activity change, negative = inhibition: series mostly up to about 50 µM; on the % scale 0 is the no-effect control and ±100 the full control effect
Method in brief: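 NADPH consumption, followed by fluorescence at 340/450 nm between 0 and 15 min, reports GPX4 activity via coupled glutathione reductase (100 nM). Enzyme 200 nM was pre-exposed to compound 30 min; 0.5 mM cumene hydroperoxide and 1 mM GSH served as substrates.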

[3] = target: Luciferin 4-monooxygenase (Photinus pyralis) (UniProt P08659); assay: Primary firefly luciferase (FLuc) qHTS assay for identification of artifact compounds. (AID 1845220); further: nearly all actives have a fitted effect of over 60% in size; further: potency means the concentration at half of the fitted maximal effect;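 on activity change, negative = inhibition: series mostly up to about 54 µM; plate controls were DMSO vehicle for no effect and no enzyme for full effect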
Method in brief: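 Compounds sat 15 min at room temperature with 10 uM luciferin and 10 uM ATP (pH 7.6 Tris acetate). Firefly luciferase (10 nM final) was then added, and luminescence was read 5 min later. Data normalized to no-enzyme and DMSO controls were Hill-fitted.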

[4] = Primary fluorescence-based thiol-reactive (MSTI) qHTS assay for identification of artifact compounds. (AID 1845221); further: nearly all actives have a fitted effect of over 65% in size; further: potency means the concentration at half of the fitted maximal effect;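 on activity change, negative = thiol reactive: series mostly up to about 54 µM; thiol-reactive compounds lower the probe fluorescence signal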
Method in brief: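 Reactivity toward the thiol probe MSTI (4 uM) is scored by fluorescence at Ex/Em 525/598 nm after 1 h at room temperature. Acetyl-MSTI and MSTI define the activity scale.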

[5] = system: Nanoluciferase (engineered Oplophorus gracilirostris luciferase); assay: Primary Nanoluciferase (NLuc) qHTS assay for identification of artifact compounds. (AID 1845222); further: potency means the concentration at half of the fitted maximal effect;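 on activity, negative = inhibition: series mostly up to about 54 µM; 0% = DMSO and -100% = no enzyme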
Method in brief: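 Luminescence from secreted NLuc (filtered, 1:55-diluted S16 cell medium) read 5 min after Nano-Glo substrate; compounds preincubated 15 min, RT. Hill fits of inhibition normalized to DMSO and no-enzyme.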

[6] = Primary redox qHTS assay for identification of artifact compounds. (AID 1845223);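 further: 0% = DMSO and 100% = reference compound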
Method in brief: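 Amplex Red (25 uM) and HRP (250 mU/mL) in HBSS, with compounds for 15 min, then 250 uM DTT for 30 min, room temperature, dark. Fluorescence 525/598 nm read; normalized to DMSO and 10 uM DA3003; Hill fit.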

Glutathione peroxidase 1 (Homo sapiens), sequence (P07203 whole entry, looked up): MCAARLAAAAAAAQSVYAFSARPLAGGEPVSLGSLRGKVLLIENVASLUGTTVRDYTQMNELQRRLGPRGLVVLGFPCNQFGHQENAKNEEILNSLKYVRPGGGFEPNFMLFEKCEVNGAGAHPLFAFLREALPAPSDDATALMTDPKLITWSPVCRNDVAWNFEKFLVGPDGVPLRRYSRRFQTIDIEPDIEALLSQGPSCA
Phospholipid hydroperoxide glutathione peroxidase GPX4 (Homo sapiens), sequence (P36969 whole entry, looked up): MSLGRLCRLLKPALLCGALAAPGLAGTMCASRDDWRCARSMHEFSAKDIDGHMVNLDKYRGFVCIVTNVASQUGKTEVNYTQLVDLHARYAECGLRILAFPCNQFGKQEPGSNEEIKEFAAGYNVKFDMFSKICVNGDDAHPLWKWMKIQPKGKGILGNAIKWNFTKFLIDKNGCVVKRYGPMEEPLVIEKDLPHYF

CC(O)(C(=O)C1CC1(CO)COC1OC(CO)C(O)C(O)C1O)C1C(O)CC2C3CC=C4CC(O)CC(O)C4(C)C3C(O)CC21C (stereo not given)
inactive: Potency [1] | Potency [2] | Potency [3] | Potency [4] | Potency [5] | Potency [6]

C=C1C(=O)O[C@@H]2[C@H]3C(C)=CC(=O)C3=C(C)[C@@H](OC(=O)/C(C)=C\C)[C@H](O)[C@@H]12
active: Potency [5] 9.31 µM
inactive: Potency [1] | Potency [2] | Potency [3] | Potency [4] | Potency [6]

C/C=C(/C)C(=O)O[C@@H]1C[C@@H](OC(=O)CC(C)C)C2(C)C3C(=O)C=C(C)C2C3C1(C)C (stereo not given in full)
inactive: Potency [1] | Potency [2] | Potency [3] | Potency [4] | Potency [5] | Potency [6]

COC1CC(O[C@H]2CC[C@]3(C)C4CC[C@]5(C)C(C6=CC(=O)OC6)=CCC56OC46CC[C@@H]3C2)OC(C)C1O[C@@H]1O[C@H](CO[C@@H]2O[C@H](CO)[C@@H](O)[C@H](O)[C@H]2O)[C@@H](O)[C@H](O)[C@H]1O (stereo not given in full)
inactive: Potency [1] | Potency [2] | outcome [3] inactive [at 11.6 µM] | activity change, negative = thiol reactive [4] 101% [at 11.5 µM] | activity, negative = inhibition [5] 0% [at 11.6 µM] | redox activity (% of DA3003) [6] 3.85% [at 11.5 µM]

CC(C)Oc1ccc(-c2cnc3c(-c4ccnc5ccccc45)cnn3c2)cc1
inactive: Potency [1] | Potency [2] | Potency [3] | Potency [4] | Potency [5] | Potency [6]

COc1cc(/C=C2\CC[C@H]3COC[C@@H](c4cc(F)c(F)c(F)c4)N3C2=O)ccc1-n1cnc(C)c1
inactive: Potency [1] | Potency [2] | Potency [3] | Potency [4] | Potency [5] | Potency [6]

C/C=C(/C)C(=O)OC1C=C2C3C(C)C(C)C(OC(=O)C(C)C(C)O)CC3(C)CCC2(C)C2(C)CC(OC(C)=O)C3C(C)(C)C(O)C(=O)CC3(C)C12 (stereo not given)
inactive: Potency [1] | Potency [2] | Potency [3] | Potency [4] | Potency [5] | Potency [6]

COc1ccc(C2(N(C)C(=O)c3ccc(NC(=O)c4ccco4)cc3)CCOCC2)cc1
inactive: Potency [1] | Potency [2] | Potency [3] | Potency [4] | Potency [5] | Potency [6]

Cc1cccc(N2CCN(C(=O)c3cc(S(=O)(=O)N(C)C)ccc3N3CCCC3)CC2)c1C
inactive: Potency [1] | Potency [2] | Potency [3] | Potency [4] | Potency [5] | Potency [6]

OC[C@H]1O[C@@H](OC/C=C/c2ccc(O)cc2)[C@H](O)[C@@H](O)[C@@H]1O
inactive: Potency [1] | Potency [2] | Potency [3] | Potency [4] | Potency [5] | Potency [6]

COc1cc(OC)c2c(=O)[nH]c(-c3cc(C)c(OCCO)c(C)c3)nc2c1
active: Potency [3] 15.1 µM
inactive: Potency [1] | Potency [2] | Potency [4] | Potency [5] | Potency [6]

Cc1ccnn1-c1ccc(C(=O)N2CCN(S(=O)(=O)c3ccc(Cl)c(C(F)(F)F)c3)CC2)cc1
inactive: Potency [1] | Potency [2] | Potency [3] | Potency [4] | Potency [5] | Potency [6]

COc1ccc(CN2CCN(CCCSc3cc(C(C)(C)C)c(O)c(C(C)(C)C)c3)CC2)c(OC)c1OC
inactive: Potency [1] | Potency [2] | activity change, negative = inhibition [3] 3.48% [at 11.6 µM] | activity change, negative = thiol reactive [4] 2.62% [at 11.5 µM] | activity, negative = inhibition [5] 3.22% [at 11.6 µM] | redox activity (% of DA3003) [6] 6.4% [at 11.5 µM]

COc1cc(C(=O)NCC2(N(C)C)CCCC2)cc(OC)c1OCc1ccccc1
inactive: Potency [1] | Potency [2] | Potency [3] | Potency [4] | Potency [5] | Potency [6]

CC#CC(=O)Nc1ccc2ncnc(Nc3cccc(Br)c3)c2c1
inactive: Potency [1] | Potency [2] | Potency [3] | Potency [4] | Potency [5] | Potency [6]

C=C1C(=O)O[C@H]2C1CCC(C)=C1C(=O)C=C(C)[C@@]12O (stereo not given in full)
inactive: Potency [1] | Potency [2] | Potency [3] | Potency [4] | Potency [5] | Potency [6]

COc1cc(-c2nc(N[C@H](CO)Cc3ccccc3)ccc2C(=O)NCCOc2ccccc2)cc(OC)c1OC
inactive: Potency [1] | Potency [2] | Potency [3] | Potency [4] | Potency [5] | Potency [6]

C=CC(C)(C)c1[nH]c2ccccc2c1C[C@@H]1NC(=O)[C@H](C)NC1=O
inactive: Potency [1] | Potency [2] | Potency [3] | Potency [5] | Potency [6]
active: Potency [4] 5.85 µM

C=C1C(=O)OC2CC3(C)C(O)C(=O)C=C(C)C3CC12 (stereo not given)
active: Potency [4] 2.67 µM
inactive: Potency [1] | Potency [2] | Potency [3] | Potency [5] | Potency [6]

Cn1ncc(Cl)c1-c1cc(C(=O)N[C@H](CN)Cc2cccc(F)c2)sc1Cl
inactive: Potency [1] | Potency [2] | Potency [3] | Potency [4] | Potency [5] | Potency [6]

O[C@@](Cc1ncc(CC2(C(F)(F)F)CC2)[nH]1)(c1ccc(-n2cccn2)cc1)C(F)(F)F
inactive: Potency [1] | Potency [2] | Potency [3] | Potency [4] | Potency [5] | Potency [6]

COc1cc(C(C)C)c(Oc2cnc(N)nc2N)cc1I
inactive: Potency [1] | Potency [2] | Potency [3] | Potency [4] | Potency [5] | Potency [6]

COc1ccc(S(=O)(=O)Nc2cc(Cl)cc(Cl)c2OC)cc1N1CCNCC1
inactive: Potency [1] | Potency [2] | Potency [3] | Potency [4] | Potency [5] | Potency [6]

C=CC1(C)CC(O)C(C(=C)C(=O)OC)C(O)C1C(=C)CO (stereo not given)
inactive: Potency [1] | Potency [2] | Potency [3] | Potency [4] | Potency [5] | Potency [6]

CC(=O)OC1C(OC(=O)c2ccccc2)C2C(=C(C)CCC2(C)C)C23CCC(C)(C2)C(=O)CC13 (stereo not given)
inactive: Potency [1] | Potency [2] | Potency [3] | Potency [4] | Potency [5] | Potency [6]

CCCCC1CCC(c2nc(-c3ccncc3)no2)CC1 (stereo not given)
inactive: Potency [1] | Potency [2] | Potency [3] | Potency [4] | Potency [5] | Potency [6]

C[C@H]1CC[C@@]2(OC1)O[C@H]1CC3[C@@H]4CC[C@@H]5C[C@@H](O[C@@H]6O[C@H](CO)[C@@H](O[C@@H]7O[C@H](CO[C@@H]8OC[C@@H](O)[C@H](O)[C@H]8O)[C@@H](O[C@@H]8O[C@H](CO)[C@H](O)[C@H](O)[C@H]8O)[C@H](O)[C@H]7O)[C@H](O)[C@H]6O)CC[C@]5(C)C4CC[C@]3(C)[C@H]1[C@@H]2C (stereo not given in full)
inactive: Potency [1] | Potency [2] | activity change, negative = inhibition [3] 2.09% [at 11.6 µM] | activity change, negative = thiol reactive [4] 133% [at 11.5 µM] | activity, negative = inhibition [5] 2.05% [at 11.6 µM] | redox activity (% of DA3003) [6] 17.1% [at 11.5 µM]

CCC(C)c1ccc(NC(=O)Cn2cnc3c2c(=O)n(C)c(=O)n3C)cc1 (stereo not given)
inactive: Potency [1] | Potency [2] | Potency [3] | Potency [4] | Potency [5] | Potency [6]

O=C1C(Cc2ccc(O)cc2)N2C(=O)CCN(C(=O)NCc3ccccc3)C2CN1Cc1cccc2ccccc12 (stereo not given)
inactive: Potency [1] | Potency [2] | Potency [3] | Potency [4] | Potency [5] | Potency [6]

C=C1CC[C@@H]2[C@](C)(CO)[C@H](O)CC[C@@]2(C)[C@@H]1/C=C/C1=CCOC1=O
inactive: Potency [1] | Potency [2] | Potency [3] | Potency [4] | Potency [5] | Potency [6]

OC(CC1c2ccccc2-c2cncn21)C1CCCCC1 (stereo not given)
inactive: Potency [1] | Potency [2] | Potency [3] | Potency [4] | Potency [5] | Potency [6]

C=C1C(=O)O[C@@H]2[C@H]1CCC(C)=C(CCC(=O)O)[C@@]2(C)O
inactive: Potency [1] | Potency [2] | Potency [3] | Potency [4] | Potency [5] | Potency [6]

O=C(Nc1cccc(C(F)(F)F)c1)Nc1ccc(Br)cc1-c1nn[nH]n1
inactive: Potency [1] | Potency [2] | Potency [3] | Potency [4] | Potency [5] | Potency [6]

O=S(=O)(NCc1cccc2ccccc12)c1cc(Cl)c(Oc2cccc(N3CCNCC3)c2)s1
inactive: Potency [1] | Potency [2] | Potency [3] | Potency [4] | Potency [5] | Potency [6]

C/C(=C\CCC(C)C1=CCC2(C)OC3=C(CC12)C(=O)C(O)CC3)CO (stereo not given)
inactive: Potency [1] | Potency [2] | Potency [3] | Potency [4] | Potency [5] | Potency [6]

Cc1ccc(F)cc1S(=O)(=O)N[C@@H]1CCN(Cc2ccc(OC(C)C)cc2)C1
inactive: Potency [1] | Potency [2] | Potency [3] | Potency [4] | Potency [5] | Potency [6]

O=C(Nc1ccccc1)N1CCC(Cc2cnc3ccccc3c2)CC1
inactive: Potency [1] | Potency [2] | Potency [3] | Potency [4] | Potency [5] | Potency [6]

C=C1CC2OC(=O)C(COC)C2C(OC(=O)/C(C)=C\C)CC2(C)OC1=CC2=O (stereo not given)
inactive: Potency [1] | Potency [2] | Potency [3] | Potency [4] | Potency [5] | Potency [6]

Cc1ccc(S(=O)(=O)NCc2ccc(C(=O)NCCN(Cc3ccccc3)C(C)C)cc2)cc1
inactive: Potency [1] | Potency [2] | Potency [3] | Potency [4] | Potency [5] | Potency [6]

OC(c1ccc(-c2ccc(CN3CCN(Cc4ccncc4)CC3)cc2)c(F)c1)(C(F)(F)F)C(F)(F)F
inactive: Potency [1] | Potency [2] | Potency [3] | Potency [4] | Potency [5] | Potency [6]

C/C=C(\C)C(=O)OC1C(C)C2(O)C(C=C(CO)CC3(O)C(=O)C(C)=CC32)C2C(C)(C)C12OC(=O)C(C)C (stereo not given)
inactive: Potency [1] | Potency [2] | Potency [3] | Potency [4] | Potency [5] | Potency [6]

COc1cc2nc(C3CC3)nc(N3CCN(c4ccccc4OC)CC3)c2cc1OC
inactive: Potency [1] | Potency [2] | Potency [3] | Potency [4] | Potency [5] | Potency [6]

CC(C)c1ccc(NC(=O)c2cccs2)c(-c2nc3ccccc3[nH]c2=O)c1
inactive: Potency [1] | Potency [2] | Potency [3] | Potency [4] | Potency [5] | Potency [6]

O=C(c1cc(Cc2n[nH]c(=O)c3ccccc23)ccc1F)N1CCCNCC1
inactive: Potency [1] | Potency [2] | Potency [3] | Potency [4] | Potency [5] | Potency [6]

O=C(Nc1ccnc(NC(=O)C2CC2)c1)c1c(Cl)cccc1Cl
inactive: Potency [1] | Potency [2] | Potency [3] | Potency [4] | Potency [5] | Potency [6]
